Screening data: PubChem BioAssay, National Center for Advancing Translational Sciences (NCATS)
Compounds with a hit are over-represented: about 10% of the library has one in this group of screens.
12-hLO inh: 12-hLO (ALOX12) enzyme inhibition | P18054 | purified 12-hLO, xylenol orange hydroperoxide absorbance | Potency, µM (titrated, usually from 57.1 µM), actives largely listed as inhibitors | 150,000 compounds, 0.12% hits | AID 1452; further: nearly all actives have a fitted effect of over 55% in size
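Purified human 12hLO (150 nM), preincubated 15 min with compound, then 40 uM arachidonic acid for 30 min, room temperature, Hepes pH 7.0 with 0.01% Triton X-100. Hydroperoxide detected by ferrous iron/xylenol orange; 573/405 nm absorbance ratio gives reaction progress.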
HPGD inh: inhibitors of human 15-hydroxyprostaglandin dehydrogenase (HPGD); purified HPGD, NADH fluorescence kinetic, PGE2 substrate; Potency, µM, usual class: inhibitors; P15428; 150,000 compounds, 4.3% hits; active means well fitted inhibition curve with a large enough effect, not every such curve was filed as active; inconclusive means small, poorly fitted or top-dose-only effect, or another doubt; inactive means no such curve, though single readings can be large or run the other way
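20 nM HPGD preincubated 15 min at room temperature with compound in 50 mM Tris-HCl pH 8, 0.01% Tween 20. Started with 1 mM NAD+ and 30 uM prostaglandin E2; NADH fluorescence (360/450 nm) read 5 times over 30-s intervals, last minus first.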
PNC inhibitor: perinucleolar compartment assembly inhibition; PC3M PTB-GFP, PNC prevalence imaging, 16 h; hits give low values; activity change (PNC), negative = inhibition, % at 10 µM; 140,000 compounds, 3.1% hits;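 active means readout at or below -70, meaning at least 70% loss of cells showing the perinucleolar compartment, a nuclear body marking cancer cells; inconclusive means readout between -30 and a set limit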
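Compounds are pinned in duplicate onto adhered PC3M cells stably expressing GFP-tagged PTB and incubated 16 h at 37 C. Cells are then fixed, nuclei stained with Hoechst, and PNC-positive cells counted.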
GLA inh pH 4.5: inhibitors of human alpha-galactosidase A at pH 4.5 | purified enzyme, 4-MU-alpha-Gal fluorescence, pH 4.5 | activity change, negative = inhibition, % at 105 µM | 230,000 tested, under 10 active | P06280
Target sequence (P06280 whole entry, looked up): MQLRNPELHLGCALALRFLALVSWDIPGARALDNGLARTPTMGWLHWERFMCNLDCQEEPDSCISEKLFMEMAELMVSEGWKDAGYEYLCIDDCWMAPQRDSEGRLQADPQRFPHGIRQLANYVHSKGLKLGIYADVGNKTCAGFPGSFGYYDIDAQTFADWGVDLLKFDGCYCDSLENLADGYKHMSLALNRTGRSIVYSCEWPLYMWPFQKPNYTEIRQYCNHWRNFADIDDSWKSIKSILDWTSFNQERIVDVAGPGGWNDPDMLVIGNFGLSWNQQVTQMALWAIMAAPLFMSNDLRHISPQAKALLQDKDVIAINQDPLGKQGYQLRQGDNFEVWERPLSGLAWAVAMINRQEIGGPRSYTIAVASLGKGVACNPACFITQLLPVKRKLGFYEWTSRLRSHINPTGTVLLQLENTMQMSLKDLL
GLA spleen mod: alpha-galactosidase A (human) modulation. human spleen homogenate, 4MU-alpha-Gal fluorescence, 40 min. 240,000 compounds, 0.008% hits. AID 2107. Potency, µM (doses to about 80 µM), actives largely listed as inhibitors. P06280
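Human spleen homogenate (1 ug) as enzyme source, 4-methylumbelliferyl-alpha-D-galactopyranoside 1 mM final, citrate/phosphate pH 5.0 with 0.01% Tween-20. Compounds 40 min at 37C, NaOH/glycine stop; fluorescence Ex 365/Em 440, Hill-fit AC50.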
ALDH1A1 block: ALDH1A1 (human) enzyme inhibition | P00352 | 220,000 compounds, 7.3% hits | Purified ALDH1A1, NADH fluorescence, propionaldehyde substrate | Potency, µM (doses to about 75.3 µM), usual class: inhibitors | AID 1030; active means well fitted inhibition curve with a large enough effect, not every such curve was filed as active; inconclusive means small, poorly fitted or top-dose-only effect, or another doubt; inactive means no such curve, though single readings can be large or run the other way
Large screens that a line does not name were inactive. Unless noted, the call rests on the fitted dose curve; in most records, active means well fitted curve in the direction sought with a large enough effect; inconclusive means small, poorly fitted or top-dose-only effect, or another doubt; inactive means no such curve, though single readings can be large; an effect the other way counts as inactive or inconclusive.

COC(=O)C1=C(C)OC(N)=C(C#N)C1c1c(C)nn(-c2ccccc2)c1Cl (stereo not drawn)	HPGD inh inconclusive
COc1cc(NC(=O)c2cccs2)c(C(=O)OCC(=O)NC(=O)NC(C)(C)C)cc1OC	PNC inhibitor -98
CSc1nnc(C)c(=O)n1COC(=O)c1ccc(S(=O)(=O)N(C)C)cc1	none
CCC/C=C(\CCC)C(NS(C)(=O)=O)c1ccccc1 (stereo not drawn)	none (no result: PNC inhibitor)
O=C(c1sccc1-n1cccc1)N1CCCC1	PNC inhibitor -83, ALDH1A1 block inconclusive
COCCn1nnnc1C(c1cc2ccc(C)cc2[nH]c1=O)N(Cc1ccco1)Cc1cccs1 (stereo not drawn)	ALDH1A1 block 18µM
COc1ccc(-c2nc3ccccc3c(=O)n2NC(=O)Cc2ccccc2)cc1	ALDH1A1 block inconclusive
CC(C)(C)SCCNC(=O)/C=C/c1ccc([N+](=O)[O-])cc1	PNC inhibitor inconclusive, ALDH1A1 block inconclusive
Cc1cc(C=O)c(C)n1-c1ccc(N2CCCC2)c([N+](=O)[O-])c1	HPGD inh 14µM, ALDH1A1 block 0.45µM
Cc1cccc(NC(=O)CNC(=O)COc2cc(F)ccc2[N+](=O)[O-])c1C	none (no result: 12-hLO inh, HPGD inh, PNC inhibitor)
COc1cccc(NC(=O)COC(=O)CCS(=O)(=O)c2ccc(C)cc2)c1	ALDH1A1 block inconclusive (no result: 12-hLO inh, HPGD inh, PNC inhibitor)
CCCCSc1nnc2c(n1)OC(C(=O)c1ccccc1)Nc1ccccc1-2 (stereo not drawn)	ALDH1A1 block 20µM
C/C=C/COC(=O)c1[nH]c2c(c1C)C(=O)CC(c1ccco1)C2 (stereo not drawn)	PNC inhibitor -102, ALDH1A1 block inconclusive
c1csc(C(c2nnnn2C2CCCCC2)N2CCCC3(CCCCC3)C2)c1 (stereo not drawn)	PNC inhibitor inconclusive, ALDH1A1 block 7.9µM
O=C(c1cc(F)ccc1F)C1CCCN(C(=O)c2ccc(F)cc2Cl)C1 (stereo not drawn)	ALDH1A1 block inconclusive (no result: 12-hLO inh, HPGD inh, PNC inhibitor)
Cc1[nH]n(-c2cccc3ccccc23)c(=O)c1/C=N/c1sc2c(c1C#N)CCC2	HPGD inh inconclusive, ALDH1A1 block 5.01µM
N#CCc1ccc(NS(=O)(=O)c2ccc(N3CCCC3=O)cc2)cc1	ALDH1A1 block 14µM
CCOc1ccc(C(=O)CN2CCN(S(=O)(=O)c3ccc(OC)cc3)CC2)cc1	ALDH1A1 block 20µM
COc1cc(NC(=O)c2ccc(COCC(F)(F)F)cc2)cc(OC)c1OC	none
Cc1c(C(=O)OC2CCCC2)[nH]c2c1C(=O)CC(c1ccco1)C2 (stereo not drawn)	PNC inhibitor -108, ALDH1A1 block 11µM
CCOC(=O)C1CCCN(C(=O)c2cc3ccccc3oc2=O)C1 (stereo not drawn)	ALDH1A1 block inconclusive (no result: 12-hLO inh, HPGD inh, PNC inhibitor)
Cn1c(NC(=O)CCc2ccccc2)cc(=O)n(C)c1=O	ALDH1A1 block inconclusive
CN1CCO/C1=C(\C(Cl)=C(Cl)Cl)[N+](=O)[O-]	none (no result: 12-hLO inh, HPGD inh, PNC inhibitor)
Cc1cccc(CNc2nc(-c3ccc4c(c3)OCO4)nc3ccccc23)c1	ALDH1A1 block inconclusive (no result: 12-hLO inh, HPGD inh, PNC inhibitor, GLA inh pH 4.5)
CCOc1cc(-c2c(C#N)c(N)nc3c2CCCC3)ccc1O	HPGD inh inconclusive, PNC inhibitor -113.7, ALDH1A1 block inconclusive
COc1cc(NC(=O)c2cccc(COCC(F)(F)C(F)F)c2)cc(OC)c1OC	PNC inhibitor -99.9
O=c1cc(O)c2sc3nc(-c4cccnc4)cc(C(F)(F)F)c3c2[nH]1	HPGD inh inconclusive, ALDH1A1 block 8.9µM
O=C(O)CC/C(=N/NC(=O)c1cn(-c2ccccc2)nc1-c1ccccc1)C(=O)O	ALDH1A1 block 4.5µM
Cc1nc2cc(N3CCCCC3)c(NC(=O)c3ccncc3)cc2c(=O)n1Cc1ccc(Cl)cc1	ALDH1A1 block inconclusive
Fc1ccccc1OCCSc1nnnn1-c1ccccc1	HPGD inh 16µM, PNC inhibitor inconclusive, ALDH1A1 block 1.9µM
Cc1ccc(Nc2c([N+](=O)[O-])c(=O)oc3ccccc23)cc1	ALDH1A1 block inconclusive (no result: 12-hLO inh, HPGD inh, PNC inhibitor)
C/C(N)=C(/C#N)C(=O)CSc1nnc(Nc2ccccc2C)s1	HPGD inh 28µM, ALDH1A1 block inconclusive
COc1nc(C)ccc1-c1noc(-c2ccccn2)n1	HPGD inh 22µM
